The source of these data is PubChem BioAssay (EPA / NIEHS).

Calls of active or inactive are those of the source. How the source made its calls: active means hit-call score of the fitted dose curve at least 0.9, where 1 is the maximum; inactive means score below 0.9.

The nature of this test: APR_HepG2_CellCycleArrest_1hr: Apredica 1-hour HepG2 Assay for Cell Cycle Arrest (AID 2282666). The conditions noted are these: high-content imaging, actives raise or lower the signal. As for the experimental part:
APR_HepG2_1hr is a cell-based, multiplexed-readout assay that uses HepG2, a human liver cell line, with measurements taken at 1 hour after chemical dosing in a 384-well plate.APR_HepG2_CellCycleArrest_1hr is one of 10 assay component(s) measured or calculated from the APR_HepG2_1hr assay. It is designed to make measurements of cell phenotype, a form of morphology reporter, as detected with fluorescence intensity signals by HCS Fluorescent Imaging technology.Data from the assay component APR_HepG2_CellCycleArrest_1hr was analyzed into 1 assay endpoint. This assay endpoint, APR_HepG2_CellCycleArrest_1hr, was analyzed with bidirectional fitting relative to DMSO as the negative control and baseline of activity. Using a type of morphology reporter, measures of all nuclear dna for gain or loss-of-signal activity can be used to understand the signaling at the pathway-level as they relate to the gene . Furthermore, this assay endpoint can be referred to as a primary readout, because this assay has produced multiple assay endpoints where this one serves a signaling function. To generalize the intended target to other relatable targets, this assay endpoint is annotated to the cell cycle intended target family, where the subfamily is arrest.
Cells were treated with dimethyl sulfoxide (DMSO) as a solvent control at a final concentration of 0.5% v/v or with compounds in DMSO with a resulting final DMSO concentration of 0.5% v/v. Compound treatment was done at concentrations of 0.39, 0.78, 1.56, 3.12, 6.24, 12.5, 25, 50, 100, and 200 uM in duplicate on each plate. Cells were treated with compounds for 1, 24, or 72 hr. Carbonyl […] m-chloro-phenylhydrazone (CCCP) and taxol were used as positive controls for mitochondrial function and cytoskeletal stability, respectively; DMSO served as the negative control for this experiment. Cells were fixed by the direct addition of 50 uL formaldehyde in Hank's Balanced Salt Solution (HBSS) to a final concentration of 3.7%. After incubation in the fixation medium for 30 min at room temperature (293-298 K), cells were rinsed twice with HBSS and treated with cell permeabilization buffer (16 uL of 0.5% Triton X-100) for 10 min at room temperature (293-298 K) before labeling. For mitochondrial membrane potential and mitochondrial measurements, pre-fixed cells were incubated with 50 uL of MitoTracker Red CMXRos (Invitrogen) at a concentration of 250 nM for 30 min before fixation. In the remaining cases, post-fixed cells were labeled by incubation with a multiplexed mixture of primary antibodies in HBSS for 60 min at room temperature (293-298 K) to detect immunoreactivity of c-Jun (1:500), phospho-histone H3 (1:100), phospho-histone H2A.x (1:200), p53 (1:400), alpha-tubulin (1:200) and Hoechst 33342 (2 ug/mL). Cells were labeled for multiplexed imaging on two separate plates: a) Hoechst 33342, MitoTracker Red, phospho-histone H3, and alpha-tubulin, and b) Hoechst 33342, phospho-histone H2A.x, and c-Jun. A final rinse with HBSS (50 uL) was performed before analysis. The primary and secondary antibodies for the proteins were phospho-histone H3 (rabbit anti-phospho-histone H3 and FITC-donkey anti-rabbit IgG), phospho-histone H2A.x (mouse anti-phospho-histone H2A.x and FITC-donkey anti-mouse IgG), c-Jun (rabbit anti-phospho-c-Jun and Cy3-donkey anti-rabbit IgG), p53 (sheep anti-p53 and Cy5-donkey anti-sheep IgG), alpha-tubulin (mouse anti-alpha-tubulin and Cy5-donkey anti-mouse IgG). These antibodies are available as the CellCiphr HepG2 assay kit (Millipore).Digital images of each well were captured using a Cellomics ArrayScan VTI (Thermo Scientific Cellomics) (0.8 NA objective, 0.63x optical coupler, and XF-93 filter set) at 20x magnification. The images were acquired using the autofocus feature of the ArrayScan instrument, which entails the following steps. First, the camera focuses on channel 1 (Hoechst 33342), where nuclei are identified. Second, a Z offset of 1 um is used for capturing mitochondria (MitoTracker Red). […]
With `COC(=O)c1ccccc1S(=O)(=O)NC(=O)Nc1nc(C)nc(OC)n1`, the compound was called inactive.

In the case of `CN1CSC(=S)N(C)C1`, the call was inactive.

On to `CCN(CC)C(=O)SCc1ccc(Cl)cc1`, for which the outcome was inactive.

For `C[C@H]1[C@H](c2ccc(Cl)cc2)SC(=O)N1C(=O)NC1CCCCC1`, the result was inactive.

For `O=S(=O)(O)C(F)(F)C(F)(F)C(F)(F)C(F)(F)C(F)(F)C(F)(F)C(F)(F)C(F)(F)F`, the result was inactive.

`CCC(C)(C)C(=O)OC1=C(c2ccc(Cl)cc2Cl)C(=O)OC12CCCCC2`: the result was inactive.

Turning to `N#CN`, the compound was classed as inactive.

For the compound `ClC1C(Cl)C(Cl)C(Cl)C(Cl)C1Cl` (stereo not given), the compound was classed as inactive.

Regarding `CCOC1Oc2ccc(OS(C)(=O)=O)cc2C1(C)C` (stereo not given), the compound was classed as inactive.

For `Cc1cc(C)nc(NC(=O)NS(=O)(=O)c2ccccc2C(=O)OC2COC2)n1`, the compound was called inactive.

On to `O=C(O)COc1ccc(Cl)cc1Cl`, for which the call was inactive.

On to `COc1cc(OC)nc(NC(=O)NS(=O)(=O)c2cc(NC=O)ccc2C(=O)N(C)C)n1`, for which the compound was classed as inactive.

For `CCS(=O)(=O)c1cccnc1S(=O)(=O)NC(=O)Nc1nc(OC)cc(OC)n1`, the call was inactive.

Take `O=[N+]([O-])/N=C1\NCCN1Cc1ccc(Cl)nc1`: the compound was classed as inactive.

As to `O=C(NC(=O)c1c(F)cccc1F)Nc1ccc(OC(F)(F)C(F)OC(F)(F)F)c(Cl)c1` (stereo not given), the outcome was inactive.

`CCC(C)Nc1c([N+](=O)[O-])cc(C(C)(C)C)cc1[N+](=O)[O-]` (stereo not given): the compound was classed as inactive.

On to `CCC(C)(NC(=O)c1cc(Cl)c(C)c(Cl)c1)C(=O)CCl` (stereo not given), for which the compound was classed as inactive.

Consider `CC[C@H](C)[C@H]1O[C@]2(C=C[C@@H]1C)C[C@@H]1C[C@@H](C/C=C(\C)[C@@H](O[C@H]3C[C@H](OC)[C@@H](O[C@H]4C[C@H](OC)[C@@H](O)[C@H](C)O4)[C@H](C)O3)[C@@H](C)/C=C/C=C3\CO[C@@H]4[C@H](O)C(C)=C[C@@H](C(=O)O1)[C@]34O)O2` (tested in a mixture with another compound), for which the compound was classed as inactive.

On to `CC1(C)C(C=C(Cl)Cl)C1C(=O)OC(C#N)c1ccc(F)c(Oc2ccccc2)c1` (stereo not given), for which the result was inactive.

`CNC(=O)CSP(=S)(OC)OC`: the call was inactive.

On to `COP(=S)(OC)Oc1ccc(SC)c(C)c1`, for which the compound was called inactive.

Consider `Clc1ccccc1-c1nnc(-c2ccccc2Cl)nn1`, for which the compound was called inactive.

On to `O=C1c2ccccc2C(=O)N1SC(Cl)(Cl)Cl`, for which the outcome was inactive.

With `CC1(c2ccc(Oc3ccccc3)cc2)OC(=O)N(Nc2ccccc2)C1=O` (stereo not given), the compound was called inactive.

With `O=C(Nc1ccccc1)Nc1cnns1`, the compound was called inactive.

Turning to `CCOCN(C(=O)CCl)c1c(C)cccc1CC`, the compound was classed as inactive.

With `O=C(O)CCCOc1ccc(Cl)cc1Cl`, the compound was classed as inactive.

Consider `CNC(=O)Oc1cccc(N=CN(C)C)c1`, for which the compound was classed as inactive.

As for `CC(C)N(C(=O)COc1nnc(C(F)(F)F)s1)c1ccc(F)cc1`, the call was inactive.

As for `COP(=O)(OC)OC=C(Cl)Cl`, the call was inactive.

As for `CC(C)(C)C(O)C(Oc1ccc(Cl)cc1)n1cncn1` (stereo not given), the compound was called inactive.

Turning to `OCCOc1ccccc1`, the compound was called inactive.

Consider `COP(=S)(OC)Oc1ccc([N+](=O)[O-])cc1`, for which the call was inactive.

Consider `O=[N+]([O-])c1c(Cl)c(Cl)c(Cl)c(Cl)c1Cl`, for which the compound was called inactive.

Take `[2H]C1([2H])[n+]2ccccc2-c2cccc[n+]2C1([2H])[2H]`: the outcome was inactive.

Regarding `CNC(=O)Oc1ccccc1OC(C)C`, the outcome was inactive.

Regarding `O=S1OCC2C(CO1)C1(Cl)C(Cl)=C(Cl)C2(Cl)C1(Cl)Cl` (stereo not given), the result was inactive.

In the case of `CCCN(CCC)c1c([N+](=O)[O-])cc(C(F)(F)F)cc1[N+](=O)[O-]`, the call was inactive.

For `CNC(=O)/C=C(\C)OP(=O)(OC)OC`, the compound was classed as inactive.

`C#CCN1C(=O)COc2cc(F)c(N3C(=O)C4=C(CCCC4)C3=O)cc21`: the result was inactive.
